The values below come from the supplement of paper PMC9399229.

Structures can show the parent of a compound that is named as a salt. Whole data set: some 1,900 compounds, median “relative cell viability (CellTiter-Glo), compound plus cabozantinib, relative to the cabozantinib arm (arm median 1.05; reference not stated)” near 1.1, cut for the lowest 2% near 0.15. Only a selection was taken, and the lowest values are over-represented in it overall.

The test system of this assay is Hep3B. Description: relative cell viability (CellTiter-Glo), compound plus cabozantinib, relative to the cabozantinib arm (arm median 1.05; reference not stated) (fraction); higher = more viable cells (less growth inhibition). Conditions: cabozantinib 2 µM; 4 days.
With `C[C@H]1CCC/C=C/[C@@H]2C[C@H](O)C[C@H]2[C@H](O)/C=C/C(=O)O1` [Brefeldin A], the relative cell viability was 0.105. On to `CC(=O)O[C@H]1C[C@@H]2CC[C@@H]3[C@H](CC[C@@]4(C)[C@H]3C[C@H]([N+]3(C)CCCCC3)[C@@H]4OC(C)=O)[C@@]2(C)C[C@@H]1[N+]1(C)CCCCC1` [Pancuronium dibromide], for which the relative cell viability amounted to 1.06.

On to `CN(C)Cc1c[nH]c2ccccc12` [Gramine], for which the relative cell viability is 1.06. For `CN(C)CCc1ccc(O)cc1` [Hordenine], the relative cell viability was found to be 1.11. For `C[C@@H]1O[C@@H](O[C@H]2C[C@@H](O)[C@]3(CO)[C@H]4[C@H](O)C[C@]5(C)[C@@H](C6=CC(=O)OC6)CC[C@]5(O)[C@@H]4CC[C@]3(O)C2)[C@H](O)[C@H](O)[C@H]1O` [Ouabain], the relative cell viability worked out at 0.105.

Regarding `CN1[C@@H]2CC[C@H]1C[C@@H](OC(=O)[C@H](CO)c1ccccc1)C2` [Hyoscyamine], the relative cell viability was 1.1. With `NCC(=O)O.[C-]#[O+].[C-]#[O+].[C-]#[O+].[Cl][Ru]`, the relative cell viability was found to be 0.978. In the case of `CCC1(c2cccc(O)c2)CCCCN(C)C1` (stereo not given) [Meptazinol HCl], the relative cell viability was found to be 1.13. As to `O=C(NCC1CCOCC1)c1cnc(Nc2ccc(Cl)cc2Cl)nc1C(F)(F)F`, the relative cell viability came out at 1.02. As for `c1ccc2c(c1)Nc1ccccc1S2` [Phenothiazine], the relative cell viability was determined as 1.17. Turning to `CC(C)=CCC[C@]1(C)C=Cc2c(O)c3c(c(CC=C(C)C)c2O1)O[C@]12C(=C[C@@H]4C[C@H]1C(C)(C)O[C@@]2(C/C=C(/C)C(=O)O)C4=O)C3=O` [Gambogic Acid], the relative cell viability is 0.118. For the molecule `[O-][n+]1ccccc1[S-].[O-][n+]1ccccc1[S-].[Zn+2]` [Zinc Pyrithione], the relative cell viability was 0.0184. As to `Cc1cc2c(C(C)C)c(O)c(O)c(C=O)c2c(O)c1-c1c(C)cc2c(C(C)C)c(O)c(O)c(C=O)c2c1O` [Gossypol], the relative cell viability came to 1.15. Consider `C#C[C@]1(O)C=C[C@H]2[C@@H]3CCC4=CC(=O)CC[C@@H]4[C@H]3CC[C@@]21CC` [Gestodene], for which the relative cell viability worked out at 0.965. As to `CC1(C)CC(O)CC(C)(C)N1[O]` [Tempol], the relative cell viability worked out at 1.03. For the molecule `CC(=O)Nc1ccc(Cc2ccc(NC(C)=O)cc2)cc1`, the relative cell viability is 1.07.

Consider `Cc1sc2c(c1C)C(c1ccc(Cl)cc1)=N[C@@H](CC(=O)Nc1ccc(O)cc1)c1nnc(C)n1-2`, for which the relative cell viability worked out at 0.454. As for `Cc1ccc(-n2nccn2)c(C(=O)N2CCN(c3nc4cc(Cl)ccc4o3)CC[C@H]2C)c1` [Suvorexant (MK-4305)], the relative cell viability was 0.987.

As to `CCC1=C[C@H]2CN3CCc4c([nH]c5ccccc45)[C@](C(=O)OC)(C2)[C@H]13` [Catharanthine], the relative cell viability turned out to be 1.06. With `CCc1c(C(=O)C(N)=O)c2c(OCC(=O)O)cccc2n1Cc1ccccc1`, the relative cell viability was 1.05.
